# Measurements from PubChem BioAssay (NCATS).
# Where “and” joins values, the source holds several entries; their conditions need not be identical. Identical values can stand only once. Results filed as inconclusive are left out. Entries that show only a call come without a potency. Calls of active or inactive are those of the source. Unless noted, calls follow the shape of the dose curve; as a rule, active = well fitted curve in the direction sought with a large enough effect; inconclusive = small, poorly fitted or top-dose-only effect, or another doubt; inactive = no such curve, though single readings can be large; an effect the other way counts as inactive or inconclusive.
# Experiments:
# [1] = molecular target: Thyrotropin-releasing hormone receptor (Homo sapiens) (UniProt P34981); test: qHTS for Small Molecule Agonists and Allosteric Enhancers of Human TRH Receptor: Validation Screen for Agonists (AID 493127;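 active = calcium activation more than 3 SD above the typical response in the agonist read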;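 also: intracellular calcium rise by fluo-8 fluorescence before TRH EC20 addition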); conditions: TRH receptor agonist cell assay; at 2 µM; stronger effect = higher value
# Chain of Thyrotropin-releasing hormone receptor (Homo sapiens) (P34981 whole entry, looked up): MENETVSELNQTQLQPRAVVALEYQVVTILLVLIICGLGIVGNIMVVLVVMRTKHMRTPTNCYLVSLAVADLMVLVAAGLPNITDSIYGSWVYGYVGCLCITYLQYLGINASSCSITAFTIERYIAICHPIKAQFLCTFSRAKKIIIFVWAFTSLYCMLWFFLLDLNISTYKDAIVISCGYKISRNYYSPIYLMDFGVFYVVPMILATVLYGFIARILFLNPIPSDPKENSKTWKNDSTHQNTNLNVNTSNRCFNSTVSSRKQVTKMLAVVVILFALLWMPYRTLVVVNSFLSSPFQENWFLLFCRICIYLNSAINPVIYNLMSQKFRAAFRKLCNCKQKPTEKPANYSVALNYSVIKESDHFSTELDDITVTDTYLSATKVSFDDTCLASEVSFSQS
# In short: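 Read-out: intracellular calcium release measured kinetically by FDSS (fluo-8, ex 480/em 530 nm), 1 reading/s after a 10-cycle baseline. TRHR cells, 2000/well, cultured 18 h at 33.5C, dye-loaded at room temp. Compound-evoked positive calcium signal flags agonists.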
# [2] = qHTS for Inhibitors of Cell Surface uPA Generation: Validation Assay (AID 493164); conditions: mouse cells, plasminogen activation; series mostly up to 38.3 µM;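 also: RAW 264.7 macrophage cells exposed to compound for 18 h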
# In short: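 Compounds are titrated over seven points (2.45 nM–38.3 uM final) onto pre-plated RAW 264.7 cells and incubated for 18 h. Retained intracellular ATP, measured with ATP-Lite, indicates blocked lethal factor entry.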
# [3] = molecular target: Galactokinase (Homo sapiens) (UniProt P51570); test: qHTS Validation Assay for Inhibitors of Human Galactokinase (GALK) (AID 493189); conditions: purified human GALK enzyme activity, qHTS 7-point titration; series mostly up to 57.5 µM
# Chain of Galactokinase (Homo sapiens) (P51570 whole entry, looked up): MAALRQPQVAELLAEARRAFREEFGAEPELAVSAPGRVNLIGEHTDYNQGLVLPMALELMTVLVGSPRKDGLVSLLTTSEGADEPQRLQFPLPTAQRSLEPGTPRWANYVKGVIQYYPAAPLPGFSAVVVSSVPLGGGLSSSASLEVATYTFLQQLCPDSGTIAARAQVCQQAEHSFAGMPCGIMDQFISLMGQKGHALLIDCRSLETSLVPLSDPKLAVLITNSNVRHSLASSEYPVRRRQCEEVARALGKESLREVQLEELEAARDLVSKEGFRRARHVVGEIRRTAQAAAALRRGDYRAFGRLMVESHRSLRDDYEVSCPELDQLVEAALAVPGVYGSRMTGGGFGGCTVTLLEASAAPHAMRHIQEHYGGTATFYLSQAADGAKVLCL
# In short: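 GALK (5 nM) with 35 uM ATP and 100 uM galactose in HEPES pH8.0, MgCl2, NaCl, DTT, BSA; 1 h at room temperature. Residual ATP read by Kinase-Glo Plus luminescence after 10 min.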
# [4] = molecular target: Peptidyl-prolyl cis-trans isomerase NIMA-interacting 1 (Homo sapiens) (UniProt Q13526); test: qHTS Validation Assay to Find Inhibitors of Pin1 (AID 504536; active = well fitted inhibition curve with a large enough effect in the polarisation, with a control signal flat, not every such curve was filed as active; the % refers to the polarisation); conditions: Pin1 fluorescence polarization peptide binding assay; series mostly up to 57.5 µM
# Chain of Peptidyl-prolyl cis-trans isomerase NIMA-interacting 1 (Homo sapiens) (Q13526 whole entry, looked up): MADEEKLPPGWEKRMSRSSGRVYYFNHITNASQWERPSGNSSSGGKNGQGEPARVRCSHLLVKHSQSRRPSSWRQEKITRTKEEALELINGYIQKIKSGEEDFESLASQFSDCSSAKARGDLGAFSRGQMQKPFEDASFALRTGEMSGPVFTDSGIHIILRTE
# In short: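 Fluorescence polarization competition: compounds (titration) displace HiFluor-488-labeled Pin1-1b peptide from Pin1 (0.3 uM final) in pH 7.5 HEPES buffer with DTT, 10 min at room temperature; %Activity normalized to no-enzyme wells, curves fitted.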
# [5] = molecular target: Phosphoglycerate kinase, glycosomal (Trypanosoma brucei brucei) (UniProt P07378); test: qHTS Validation Assay to Find Inhibitors of Phosphoglycerate Kinase (AID 504547); conditions: enzymatic PGK inhibition, coupled luminescence read-out; series mostly up to 57.5 µM
# Chain of Phosphoglycerate kinase, glycosomal (Trypanosoma brucei brucei) (P07378 whole entry, looked up): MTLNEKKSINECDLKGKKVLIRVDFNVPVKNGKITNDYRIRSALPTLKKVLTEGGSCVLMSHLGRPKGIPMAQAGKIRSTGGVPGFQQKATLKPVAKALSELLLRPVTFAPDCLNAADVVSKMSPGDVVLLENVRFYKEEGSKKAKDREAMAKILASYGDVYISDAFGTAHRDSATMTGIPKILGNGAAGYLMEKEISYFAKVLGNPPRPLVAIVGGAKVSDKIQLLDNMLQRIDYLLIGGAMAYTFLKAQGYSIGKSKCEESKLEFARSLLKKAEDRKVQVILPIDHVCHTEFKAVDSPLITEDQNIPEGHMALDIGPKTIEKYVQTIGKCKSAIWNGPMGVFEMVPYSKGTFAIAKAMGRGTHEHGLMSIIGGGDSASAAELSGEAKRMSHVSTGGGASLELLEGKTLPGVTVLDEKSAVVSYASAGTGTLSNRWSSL
# In short: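 In TEA buffer (100mM, pH 7.6) containing 5mM MgCl2 and 0.01% Tween-20, the GAPDH-coupled PGK reaction proceeded for 60 minutes at room temperature before a single luminescence reading using Kinase-Glo Plus.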
# [6] = molecular target: phosphoglycerate mutase (Leishmania major) (UniProt Q4Q090); test: qHTS Validation Assay to Find Inhibitors of Phosphoglycerate Mutase (AID 504548); conditions: biochemical enzyme activity; series mostly up to 57.5 µM
# Chain of phosphoglycerate mutase (Leishmania major) (Q4Q090 1-553): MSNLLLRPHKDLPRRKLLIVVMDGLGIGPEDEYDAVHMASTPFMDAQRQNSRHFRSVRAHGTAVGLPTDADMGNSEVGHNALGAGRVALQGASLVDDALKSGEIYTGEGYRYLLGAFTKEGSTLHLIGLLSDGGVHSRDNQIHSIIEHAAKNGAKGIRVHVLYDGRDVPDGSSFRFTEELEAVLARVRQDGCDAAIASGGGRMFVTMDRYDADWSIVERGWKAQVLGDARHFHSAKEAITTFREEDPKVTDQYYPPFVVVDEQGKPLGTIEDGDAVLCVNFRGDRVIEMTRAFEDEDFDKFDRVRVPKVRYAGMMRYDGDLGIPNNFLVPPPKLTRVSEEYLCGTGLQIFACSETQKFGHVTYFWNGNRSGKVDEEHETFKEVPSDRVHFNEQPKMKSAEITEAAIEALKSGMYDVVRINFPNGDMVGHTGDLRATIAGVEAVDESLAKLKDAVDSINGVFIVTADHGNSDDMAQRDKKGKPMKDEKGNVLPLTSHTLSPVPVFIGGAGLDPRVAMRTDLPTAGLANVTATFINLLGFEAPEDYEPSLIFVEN
# In short: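 Lm PGAM 1.25nM final; 100 mM TEA pH 7.6, 5 mM MgCl2, 0.01% Tween-20; 45 min RT; Kinase-GloPlus, 10 min; end-point luminescence. Enzyme-free wells as negative controls.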
# [7] = molecular target: Ubiquitin carboxyl-terminal hydrolase 1 (Homo sapiens) (UniProt O94782); test: Inhibitors of USP1/UAF1: Pilot qHTS (AID 504865); conditions: purified USP1/UAF1, Ub-rhodamine cleavage fluorescence; series mostly up to 114 µM; also: nearly all actives have a fitted effect of over 35% in size; also: potency is read from the fitted curve at half-maximal effect
# Chain of Ubiquitin carboxyl-terminal hydrolase 1 (Homo sapiens) (O94782 whole entry, looked up): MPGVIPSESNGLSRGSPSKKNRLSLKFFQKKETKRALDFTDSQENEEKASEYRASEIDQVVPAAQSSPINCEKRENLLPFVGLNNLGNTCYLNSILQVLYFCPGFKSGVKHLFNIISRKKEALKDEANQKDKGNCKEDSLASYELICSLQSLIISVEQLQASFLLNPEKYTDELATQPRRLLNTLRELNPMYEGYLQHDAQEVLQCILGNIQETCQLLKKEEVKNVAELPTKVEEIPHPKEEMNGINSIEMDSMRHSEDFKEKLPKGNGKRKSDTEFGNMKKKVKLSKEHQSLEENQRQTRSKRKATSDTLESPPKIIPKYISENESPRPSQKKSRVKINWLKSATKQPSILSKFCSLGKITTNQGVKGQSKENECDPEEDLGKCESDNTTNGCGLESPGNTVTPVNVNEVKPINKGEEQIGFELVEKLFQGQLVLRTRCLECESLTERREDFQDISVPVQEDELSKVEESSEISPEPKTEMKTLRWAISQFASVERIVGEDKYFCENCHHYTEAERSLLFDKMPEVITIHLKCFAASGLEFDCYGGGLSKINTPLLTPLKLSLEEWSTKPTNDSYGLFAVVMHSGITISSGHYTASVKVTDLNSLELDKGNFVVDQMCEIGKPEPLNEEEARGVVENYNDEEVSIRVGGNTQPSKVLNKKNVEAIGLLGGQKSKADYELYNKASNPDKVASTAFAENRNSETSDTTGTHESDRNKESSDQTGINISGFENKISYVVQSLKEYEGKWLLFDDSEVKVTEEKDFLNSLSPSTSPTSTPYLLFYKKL
# In short: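 USP1/UAF1 complex (1nM) preincubated with compound 15 min at room temperature, then Ub-Rho substrate (150nM final) added. Fluorescence read kinetically at 480/540 nm, 6 reads every 60 seconds. Buffer: 50mM HEPES pH 7.8, 0.5mM EDTA, 0.1 mg/ml BSA, 1mM TCEP, 0.01% Tween-20.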
# [8] = molecular target: Estrogen receptor (Homo sapiens) (UniProt P03372); test: qHTS assay for small molecule antagonists of estrogen receptor alpha signaling (AID 588513; active = well fitted curve in the direction sought with a large enough effect in the signal ratio, with a control signal flat, not every such curve was filed as active; the % refers to the signal ratio); conditions: ER-alpha-UAS-bla HEK293, beta-lactamase ratio, antagonist mode; series mostly up to 76.9 µM
# Chain of Estrogen receptor (Homo sapiens) (P03372 whole entry, looked up): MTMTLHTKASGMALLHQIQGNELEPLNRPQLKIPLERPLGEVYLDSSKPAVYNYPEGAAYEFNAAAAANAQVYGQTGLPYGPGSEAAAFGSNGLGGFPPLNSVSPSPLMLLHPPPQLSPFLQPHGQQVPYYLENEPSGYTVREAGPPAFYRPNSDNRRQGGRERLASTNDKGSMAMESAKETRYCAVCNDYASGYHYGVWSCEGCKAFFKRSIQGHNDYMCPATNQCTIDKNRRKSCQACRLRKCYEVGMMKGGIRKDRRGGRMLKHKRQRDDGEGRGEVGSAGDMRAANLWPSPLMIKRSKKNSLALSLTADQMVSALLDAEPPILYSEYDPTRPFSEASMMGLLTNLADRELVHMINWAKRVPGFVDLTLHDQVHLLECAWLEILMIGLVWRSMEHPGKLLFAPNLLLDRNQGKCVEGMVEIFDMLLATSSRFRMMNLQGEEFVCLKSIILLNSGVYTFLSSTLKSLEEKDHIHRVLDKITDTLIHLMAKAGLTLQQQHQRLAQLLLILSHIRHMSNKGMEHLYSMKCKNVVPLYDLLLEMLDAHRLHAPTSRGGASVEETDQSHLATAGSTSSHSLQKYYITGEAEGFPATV
# In short: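 ER-alpha-UAS-bla GripTite HEK 293 cells in medium with 2% charcoal/dextran-treated FBS were preincubated 4 h at 37 C, dosed with compound (1:2 titration), stimulated with 0.5nM 17-beta-estradiol for 18 h, then read by CCF4 beta-lactamase fluorescence.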
# [9] = molecular target: Estrogen receptor (Homo sapiens) (UniProt P03372); test: qHTS assay for small molecule agonists of estrogen receptor alpha signaling (AID 588514; calls by dose curve; also: nearly all actives have a fitted effect of over 70% in size); conditions: ER-alpha-UAS-bla HEK293, beta-lactamase ratio, 18 h; series mostly up to 76.8 µM
# In short: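 Read-out: CCF4 fluorescence from a beta-lactamase reporter in ER-alpha-UAS-bla HEK 293 cells after 18 hrs of compound exposure at 37 C. Normalized to 20 nM 17-beta-estradiol (100%) and DMSO (0%).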
# [10] = molecular target: Glucocorticoid receptor (Homo sapiens) (UniProt P04150); test: qHTS assay for small molecule agonists of glucocorticoid receptor signaling (AID 588532; active = well fitted curve in the direction sought with a large enough effect in the signal ratio, with a control signal flat; the % refers to the signal ratio); conditions: HeLa MMTV-bla, beta-lactamase ratio, agonist, 18 h; activation: stronger effect = higher value, percent of dexamethasone control, DMSO zero
# Chain of Glucocorticoid receptor (Homo sapiens) (P04150 whole entry, looked up): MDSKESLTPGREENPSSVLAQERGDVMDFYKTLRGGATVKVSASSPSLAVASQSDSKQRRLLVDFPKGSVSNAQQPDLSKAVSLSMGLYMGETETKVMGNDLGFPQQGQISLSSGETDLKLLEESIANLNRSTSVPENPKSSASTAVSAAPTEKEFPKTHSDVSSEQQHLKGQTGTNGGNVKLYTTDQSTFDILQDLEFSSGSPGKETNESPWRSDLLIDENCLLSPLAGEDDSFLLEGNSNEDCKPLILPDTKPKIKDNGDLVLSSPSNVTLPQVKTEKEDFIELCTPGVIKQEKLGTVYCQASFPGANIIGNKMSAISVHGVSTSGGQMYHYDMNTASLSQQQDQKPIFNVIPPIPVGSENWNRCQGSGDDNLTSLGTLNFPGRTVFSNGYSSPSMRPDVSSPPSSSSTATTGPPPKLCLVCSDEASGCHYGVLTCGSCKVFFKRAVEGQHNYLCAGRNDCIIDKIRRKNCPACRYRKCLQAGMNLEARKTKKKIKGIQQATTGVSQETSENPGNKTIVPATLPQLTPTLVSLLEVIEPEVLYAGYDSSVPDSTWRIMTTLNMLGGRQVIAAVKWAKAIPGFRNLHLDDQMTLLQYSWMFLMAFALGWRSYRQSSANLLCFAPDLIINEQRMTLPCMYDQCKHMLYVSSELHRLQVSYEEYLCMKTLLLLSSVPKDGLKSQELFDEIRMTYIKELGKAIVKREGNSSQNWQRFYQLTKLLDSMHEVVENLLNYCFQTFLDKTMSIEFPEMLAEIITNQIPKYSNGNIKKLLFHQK
# In short: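 MMTV-bla HeLa, beta-lactamase reporter; medium with 1% charcoal/dextran-stripped FBS; cpds up to 92 uM, 18 h, 37 C; CCF4 readout 460/530 nm; Hill fit → EC50, efficacy vs 0.1 uM dexamethasone = 100%.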
# [11] = molecular target: Glucocorticoid receptor (Homo sapiens) (UniProt P04150); test: qHTS assay for small molecule antagonists of glucocorticoid receptor signaling (AID 588533; active = well fitted inhibition curve with a large enough effect in the signal ratio, with a control signal flat, not every such curve was filed as active; the % refers to the signal ratio;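 also: cells stimulated with 2 nM dexamethasone as agonist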; also: potency is read from the fitted curve at half-maximal effect); conditions: HeLa MMTV-bla, GRE beta-lactamase ratio, antagonist mode, 18 h; series mostly up to 76.8 µM
# In short: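 Antagonist-mode qHTS: compound titrations added to GRE-bla HeLa cells, then dexamethasone 2 nM final; 18 h, 37 C. CCF4 FRET fluorescence normalized to dexamethasone and DMSO; IC50 from Hill fit.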
# [12] = Validation screen for small molecules that induce DNA re-replication in SW480 colon adenocarcinoma cells (AID 504364); conditions: DNA re-replication phenotype (high-content imaging); series mostly up to 46.1 µM
# In short: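 Read-out: total Hoechst intensity of nuclei by fluorescence scanning imager; hits raise the fraction of nuclei with elevated DNA content. Cells received compound for 48 hr at 37 C before a 40 min stain.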
# [13] = qHTS for Inhibitors of ATXN expression: Validation of Cytotoxic Assay (AID 588349); conditions: cytotoxicity counter-screen for ATXN expression inhibitors, cell viability; series mostly up to 57.1 µM; also: potency is read from the fitted curve at half-maximal effect
# In short: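 Cytotoxicity counter-screen: HEK293 cells exposed to compound titrations, 72 hr, 37 degrees C. Read-out is intracellular ATP (CellTiter Glo luminescence) as a viability measure.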
# [14] = qHTS for Inhibitors of ATXN expression: Validation (AID 588378); conditions: cell-based ATXN2 expression reporter assay, luminescence; series mostly up to 57.1 µM; also: nearly all actives have a fitted effect of over 75% in size; also: potency is read from the fitted curve at half-maximal effect
# In short: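 Luminescence from an ATXN2-FFLuc reporter in HEK293 cells served as read-out after 24 h compound treatment at 37 degrees C; CellTiter-Fluor fluorescence was recorded first to assess viability.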
# [15] = Nrf2 qHTS screen for inhibitors: Validation (AID 493153; active = well fitted inhibition curve with a large enough effect in the main read-out, with a control signal flat, not every such curve was filed as active); conditions: A549 ARE-Fluc reporter, 18-24 h; Potency: luciferase luminescence; viability change: measured here: cytotoxicity max response; luciferase luminescence, at 46.1 µM (top of the series)
# In short: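 Concentration-response test in A549 ARE_Fluc reporter cells (5% FBS OPTI-MEM), compound exposure 18-24 h at 37°C, 5% CO2. Cell viability measured first by CellTiter-Fluor fluorescence; ARE-driven luciferase luminescence then measured as Nrf2 activity.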
# [16] = molecular target: Bile acid receptor (Homo sapiens) (UniProt Q96RI1); test: qHTS assay for small molecule antagonists of farnesoid X receptor signaling (AID 588526; calls by dose curve); conditions: HEK293T FXR-UAS-bla, beta-lactamase ratio, antagonist mode; series mostly up to 76.7 µM
# Chain of Bile acid receptor (Homo sapiens) (Q96RI1 whole entry, looked up): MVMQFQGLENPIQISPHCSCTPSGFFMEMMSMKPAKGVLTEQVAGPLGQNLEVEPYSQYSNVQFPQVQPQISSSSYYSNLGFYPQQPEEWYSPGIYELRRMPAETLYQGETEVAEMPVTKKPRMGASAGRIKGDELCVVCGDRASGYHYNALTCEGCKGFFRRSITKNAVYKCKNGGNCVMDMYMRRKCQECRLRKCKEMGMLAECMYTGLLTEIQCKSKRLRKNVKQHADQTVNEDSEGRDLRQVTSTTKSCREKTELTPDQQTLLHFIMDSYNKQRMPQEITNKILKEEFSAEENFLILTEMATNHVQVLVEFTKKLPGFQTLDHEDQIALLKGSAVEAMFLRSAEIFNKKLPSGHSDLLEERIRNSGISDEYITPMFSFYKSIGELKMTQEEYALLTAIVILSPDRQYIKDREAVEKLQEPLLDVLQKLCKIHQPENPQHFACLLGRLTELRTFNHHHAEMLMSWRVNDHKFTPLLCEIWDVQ
# In short: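 Concentration-response titrations were fitted to the Hill equation for half-maximal inhibition and maximal response, with data normalised to 50 uM chenodeoxycholic acid and DMSO control wells. Cells: FXR-UAS-bla HEK293T, dialyzed FBS.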
smiles,measurement,setting,value
Nc1ncn([C@@H]2O[C@H](CO)[C@@H](O)[C@H]2O)c(=O)n1,activation,[1],1.31% (inactive)
same,outcome,[2],inactive
same,outcome,[3],inactive
same,outcome,[4],inactive
same,outcome,[5],inactive
same,outcome,[6],inactive
same,Potency,[7],inactive
same,outcome,[8],inactive
same,Potency,[9],inactive
same,activation,[10],-7.09% (inactive) and -13.7% (inactive)
same,Potency,[11],7.94 µM (active) and 5.62 µM (active)
C[n+]1cc2c3c(ccc2c2ccc4cc5c(cc4c21)OCO5)OCO3,activation,[1],2.44% (inactive)
same,outcome,[2],inactive
same,outcome,[3],inactive
same,outcome,[12],inactive
same,outcome,[4],inactive
same,outcome,[5],inactive
same,outcome,[6],inactive
same,Potency,[7],inactive
same,Potency,[13],3.55 µM (active)
same,Potency,[14],6.31 µM (active)
CN1C(=O)CC[C@H]1c1cccnc1,Potency,[15],inactive
same,viability change,[15],0.268%
same,outcome,[2],inactive
same,outcome,[4],inactive
same,outcome,[5],inactive
same,Potency,[7],inactive
same,Potency,[13],inactive
same,Potency,[14],inactive
NC(=Nc1ccccc1)Nc1ccccc1,Potency,[7],inactive
same,Potency,[9],inactive
same,outcome,[16],inactive
same,Potency,[11],inactive
CN(C)C(=O)Oc1ccc[n+](C)c1,Potency,[15],inactive
same,viability change,[15],-10.4%
same,outcome,[2],inactive
same,outcome,[3],inactive
same,outcome,[12],inactive
same,outcome,[4],inactive
same,outcome,[5],inactive
same,outcome,[6],inactive
same,Potency,[7],inactive
same,Potency,[13],inactive
same,Potency,[14],inactive
CC(N=C(NC#N)Nc1ccncc1)C(C)(C)C (stereo not drawn),activation,[1],0.125% (inactive)
same,Potency,[15],inactive
same,viability change,[15],-0.502%
same,outcome,[2],inactive
same,outcome,[12],inactive
same,outcome,[4],inactive
same,Potency,[7],inactive
same,Potency,[13],inactive
same,Potency,[14],inactive
CC(C)(C)c1ccc(C(=O)CCCN2CCC(OC(c3ccccc3)c3ccccc3)CC2)cc1,Potency,[15],inactive
same,viability change,[15],-5.59%
same,outcome,[2],inactive
same,outcome,[4],inactive
same,outcome,[5],inactive
same,Potency,[13],inactive
same,Potency,[14],inactive
Cc1cc(C)c(/C=C2\C(=O)Nc3ccccc32)[nH]1,activation,[1],0.562% (inactive)
same,outcome,[2],inactive
same,outcome,[3],inactive
same,outcome,[12],inactive
same,outcome,[5],inactive
same,Potency,[7],7.52 µM (active)
same,Potency,[14],inactive
CCc1cccc(N(C)C(N)=Nc2cccc3ccccc23)c1,Potency,[15],inactive
same,viability change,[15],-0.401%
same,outcome,[2],inactive
same,outcome,[3],inactive
same,outcome,[4],inactive
same,outcome,[5],inactive
same,Potency,[7],inactive
COC(=O)[C@H]1[C@H]2C[C@@H]3c4[nH]c5cc(OC)ccc5c4CCN3C[C@H]2C[C@@H](OC(=O)c2cc(OC)c(OC)c(OC)c2)[C@@H]1OC,Potency,[15],inactive
same,viability change,[15],-13.6%
same,outcome,[2],inactive
same,outcome,[3],inactive
same,outcome,[5],inactive
same,outcome,[6],inactive
same,Potency,[13],inactive
same,Potency,[14],inactive
same,activation,[10],4.47% (inactive)
same,Potency,[11],inactive
COCC(=O)O[C@]1(CCN(C)CCCc2nc3ccccc3[nH]2)CCc2cc(F)ccc2[C@@H]1C(C)C,activation,[1],7.31% (inactive)
same,outcome,[2],inactive
same,outcome,[3],inactive
same,outcome,[12],inactive
same,outcome,[4],inactive
same,outcome,[5],inactive
same,Potency,[7],inactive
same,Potency,[13],28.2 µM (active)
same,Potency,[14],15.8 µM (active)
NC1=NCC2c3ccccc3Cc3ccccc3N12 (stereo not drawn),Potency,[15],inactive
same,viability change,[15],6.37%
same,outcome,[2],inactive
same,outcome,[4],inactive
same,outcome,[5],inactive
same,outcome,[6],inactive
same,Potency,[7],inactive
same,Potency,[13],inactive
same,Potency,[14],inactive
CN(C)CCCN1c2ccccc2Sc2ccc(C(F)(F)F)cc21,Potency,[15],inactive
same,viability change,[15],0.635%
same,outcome,[3],inactive
same,outcome,[4],inactive
same,outcome,[5],inactive
same,outcome,[6],inactive
